Here are results for 14 compounds from ChEMBL document CHEMBL1157539, “Thousands of chemical starting points for antimalarial lead identification” (Nature, 2010).

Each structure is given as a SMILES string.

The experiment has as its system HepG2. Briefly: GSK_TCMDC: Percent inhibition of human HepG2 cell line. Test compounds present at 10uM. The format is functional.
One may read the Inhibition as the percentage by which the read-out fell short of the control. Higher therefore signals a response far below the control. Take `CC(=O)Nc1cccc(C(=O)Nc2nc3ccc(-c4cc(=O)[nH]c(Nc5ccccc5Cl)n4)cc3[nH]2)c1`: the Inhibition came to 0%. With `O=C(Nc1cccc(CN2CCCN(Cc3cccnc3)CC2)c1)c1ccc(Cl)c(Cl)c1.O=C(O)C(F)(F)F` the figure was 16%.

As to `CCCC(=O)c1cnc2cc(O)ccc2c1Nc1ccccc1C`, the Inhibition is 14%. As for `O=C(NC1CC1)c1ccc(N2CCCC(COc3ccc4c(c3)CCCC4)C2)nc1` (centres undefined), the figure is 0%; as for `COc1ccc(C(=O)C2CC2CN(C)CC(O)c2cc(C)c(OC)cc2C)cc1.O=C(O)C(F)(F)F` (centres undefined), 8%.

For the compound `OC(CNCc1ccccc1Oc1ccccc1)c1cccc(C(F)(F)F)c1` (centres undefined), the Inhibition came to 0%. As for `Cl.Clc1ccc(-n2cnc3c(Nc4ccc(Oc5ccccc5)cc4)ncnc32)cc1Cl`, the figure is 4%; as for `Cl.N#Cc1ccc2c(c1)CCN(CCC1CCC(NC(=O)/C=C/c3ccc4ccccc4c3)CC1)CC2` (centres undefined), 20%; as for `Cc1nc2c(=O)sc3ccccc3c2n1Cc1ccccc1`, 0%. The compound `Cc1cccc2nc(-c3cccc(-c4cccc(NC(=O)CC5NC(=O)c6ccccc65)c4)c3)[nH]c12` (centres undefined) yielded an Inhibition of 8%. As for `Cc1cc(-c2nc3ccc(CN4CCN(C)CC4)cc3[nH]2)nn1Cc1cc(Cl)ccc1OCc1ccccc1.Cl`, the figure is 3%; as for `Cc1c(CC(=O)N(C)C2CCN(CCCCCNC(=O)/C=C/c3ccc(Cl)c(Cl)c3)CC2)sc2ccc(Cl)cc12`, 93%. As for `COc1cc2c(Nc3ccc(Br)cc3F)ncnc2cc1OCC1CCN(C)CC1.Cl`, the figure is 10%; as for `Fc1ccc2c(NN=Cc3ccccc3F)ccnc2c1`, 10%.
